Inhibition data for 40 compounds are collected here from PubChem BioAssay.

A number with no mark means an inactive call. No rule for the calls is given here.

Sequence of Pantothenate synthetase (Mycobacterium tuberculosis (strain ATCC 25618 / H37Rv)) (P9WIL5 whole entry, looked up): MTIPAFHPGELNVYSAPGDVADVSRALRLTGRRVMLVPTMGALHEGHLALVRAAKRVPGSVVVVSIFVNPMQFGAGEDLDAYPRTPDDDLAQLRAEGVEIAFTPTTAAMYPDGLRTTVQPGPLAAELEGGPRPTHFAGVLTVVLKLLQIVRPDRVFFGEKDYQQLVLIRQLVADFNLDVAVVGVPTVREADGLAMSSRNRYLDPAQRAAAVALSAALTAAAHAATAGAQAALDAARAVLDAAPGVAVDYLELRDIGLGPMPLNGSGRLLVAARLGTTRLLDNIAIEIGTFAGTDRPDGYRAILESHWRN

The experiment has as its target Pantothenate synthetase (Mycobacterium tuberculosis (strain ATCC 25618 / H37Rv)) (UniProt P9WIL5). Put plainly: Coupled enzyme confirmation of inhibitors against recombinant Mtb PanC (AID 375).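 Also: 0% = full reaction with vehicle and 100% = no enzyme background.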 The note with it: coupled enzyme assay; at 10 µM, stronger effect = higher value.
One may read the inhibition as the percentage by which the read-out fell short of the control. Regarding `CCOc1cccc2cc(C(=O)N3CCN(C/C=C/c4ccccc4)CC3)c(=O)oc12`, the inhibition was 0%.
For the compound `N#CC1=C(N)n2c(s/c(=C\c3ccco3)c2=O)=C(C#N)C1c1ccco1` (stereo not given), the inhibition is 0%.
For the compound `CCn1c(C)cc(=S)c2ccccc21`, the inhibition is 9%.
Consider `COc1cccc(NC(=O)C2CCCN2C(=O)Nc2cccc(F)c2)c1` (stereo not given), for which the inhibition was 0%.
As for `CCCCSc1nc2c(cnn2-c2ccc(F)cc2)c(=O)[nH]1`, the inhibition was 0%.
As to `CC(C)Nc1ncnc2c1cnn2-c1ccccc1`, the inhibition is 0%.
Next, `CCn1c(=O)c2cc(S(=O)(=O)NCc3ccccc3)ccc2n(CC)c1=O`: 0%; `CCOC(=O)C1CCN(c2c(N(C)Cc3ccco3)c(=O)c2=O)CC1`: 0%; `O=C1OCCC1Sc1ncnc2sccc12` (stereo not given): 0%.
Next, `O=C(Cn1nnc(-c2cccs2)n1)OC1CCCCC1`: 4%; `Cc1ccc(C(=O)CC2(O)C(=O)N(C)c3ccc(Br)cc32)c(C)c1` (stereo not given): 0%.
Next, `O=C(Cn1c(=O)sc2ccccc21)NCCOc1ccccc1F`: 0%.
`Cc1csc(SCCn2c(N3CCCC3)nc3c2c(=O)[nH]c(=O)n3C)n1`: the inhibition was 0%.
Next, `CC(Oc1ccccc1)C(=O)NC1CC(C)(C)NC(C)(C)C1` (stereo not given): 0%.
On to `CCCCc1ccc(NC(=O)N[C@H](C(=O)O)C(C)CC)cc1` (stereo not given in full), for which the inhibition was 0%.
Next, `Cc1cc(NC(=O)CSc2ccc(Cl)cc2)no1`: 0%.
Next, `C=C(C)CSc1nnc2[nH]c(=O)cc(N)n12`: 0%.
`Nc1nonc1-c1noc(-c2ccccc2Br)n1`: the inhibition was 0%.
Next, `CC(C)CN(CC(C)C)c1nc(N)c(C#N)c(CC#N)c1C#N`: 0%; `CC1C(=O)C(C)C(c2cccs2)NC1c1cccs1` (stereo not given): 0%; `Cc1coc(NC(=O)CSc2nc(-c3ccncc3)cc(C(F)(F)F)c2C#N)n1`: 0%.
With `Cn1cccc1Cc1nnc(SCC(=O)Nc2ccccc2F)n1-c1ccc(F)cc1`, the inhibition is 0%.
Consider `COc1cccc(-n2c(C)nc3c(cnn3-c3ccc(Cl)cc3)c2=O)c1`, for which the inhibition is 4%.
For the compound `O=C(OCCCCN1C(=O)c2ccccc2C1=O)c1n[nH]c2ccccc12`, the inhibition is 2%.
On to `Cc1nnc(NC(=O)Nc2cccc(Cl)c2)s1`, for which the inhibition is 0%.
For the compound `Nn1c(SCC(=O)Nc2ccccc2)nnc1-c1cccnc1`, the inhibition is 0%.
As for `COC(=O)C1CCN(C(=O)c2sc3nc(-c4ccc(F)cc4)cn3c2C)CC1`, the inhibition was 0%.
On to `CCc1ccccc1NC(=O)CSc1nc2n[nH]c(C)c2c(=N)n1-c1ccc(OC)cc1`, for which the inhibition was 0%.
For `COC(=O)c1ccccc1NC(=O)COc1ccc(S(=O)(=O)N2CCCC2)cc1C`, the inhibition was 0%.
With `Cc1nnc(SCC(=O)NC(C)(C)C)n1CCc1ccccc1`, the inhibition was 0%.
With `CCNc1ccc(C(=O)OCC)cc1NC(=O)c1cc(S(=O)(=O)N2CCOCC2)ccc1C`, the inhibition was 2%.
For the compound `Cc1cccc(OCC(=O)N2CCN(C(=O)Cc3ccccc3)CC2)c1`, the inhibition is 1%.
As to `COc1ccc(CN(Cc2cc3cc4c(cc3[nH]c2=O)OCO4)C(=O)NC2CCCCC2)cc1`, the inhibition was 3%.
Next, `CC1CN(Cc2nc3c(c(=O)[nH]c(=O)n3C)n2CC(N)=O)CC(C)O1` (stereo not given): 4%; `O=C(NCc1ccc2c(c1)OCO2)C1CCCN(S(=O)(=O)c2cccnc2)C1` (stereo not given): 0%; `Cc1onc(-c2ccccc2)c1C(=O)Nc1ccnn1C1CCCCC1`: 1%.
`N[C@@H](Cc1ccc(O)c(I)c1)C(=O)O`: the inhibition is 6%.
Next, `Cn1c(=O)c2c3c(sc2n2c(SCC(=O)c4ccc(Cl)cc4)nnc12)COC(C)(C)C3`: 0%; `c1ccc2c(c1)C(=Nn1cnnc1)c1ccccc1-2`: 0%; `O=C(NCCN1CCOCC1)C1CC(=O)N(c2ccc(F)c(Cl)c2)C1` (stereo not given): 7%.
